Screening data deposited in PubChem BioAssay by National Center for Advancing Translational Sciences (NCATS).
Rows were chosen to be rich in hits. Some 9.3% of all compounds tested hit in one or more screens of this group.
FLuc counter: inhibits or activates purified firefly luciferase, miR-21 counter-screen | P08659 | purified FLuc, Km substrates, luminescence inhibition | Potency, µM (titrated, usually from 57.5 µM), without a hit: at the highest dose activity change, negative = inhibition, hits mostly inhibitors | actives 6.9% (n = 360,000);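 further: plate controls were vehicle for no effect and reference inhibitor for full effect; nearly all actives have a fitted effect of over 55% in size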
Target sequence (P08659 whole entry, looked up): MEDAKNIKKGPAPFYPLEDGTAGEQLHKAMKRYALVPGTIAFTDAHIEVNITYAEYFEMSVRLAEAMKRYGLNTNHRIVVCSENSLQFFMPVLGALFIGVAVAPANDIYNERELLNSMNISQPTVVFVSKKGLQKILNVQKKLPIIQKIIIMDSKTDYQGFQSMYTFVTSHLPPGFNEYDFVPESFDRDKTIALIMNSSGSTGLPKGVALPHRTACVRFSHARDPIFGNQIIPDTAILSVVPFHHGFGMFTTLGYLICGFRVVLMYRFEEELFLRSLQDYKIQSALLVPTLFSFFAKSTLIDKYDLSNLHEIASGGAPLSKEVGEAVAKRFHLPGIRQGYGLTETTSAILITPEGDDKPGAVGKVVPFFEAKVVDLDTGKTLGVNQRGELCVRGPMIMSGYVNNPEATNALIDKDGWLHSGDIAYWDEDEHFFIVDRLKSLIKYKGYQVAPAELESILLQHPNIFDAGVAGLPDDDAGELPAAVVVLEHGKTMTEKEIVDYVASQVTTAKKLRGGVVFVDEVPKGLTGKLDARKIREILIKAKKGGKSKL
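Biochemical qHTS of compounds, final roughly 60 µM downward over six points, against 10 nM purified firefly luciferase using Km concentrations of substrates (10 uM D-luciferin, 10 uM ATP) in Tris acetate pH 7.5 buffer; luminescence output.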
Rab9 prom act: activates the Rab9 promoter. Huh7 Rab9 promoter-luciferase reporter, luminescence, 24 h. Potency, µM (series often up to 9.22 µM), for the others: top-dose activation, negative = inhibition, usual class: activators. actives 2.8% (n = 320,000); further: % of control where 0% means no effect; nearly all actives have a fitted effect of over 60% in size
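Huh7 cells stably carrying Rab9 promoter–luciferase reporter, plated 1500 cells/well, compound added after 2 h and incubated 24 h at 37 °C; luciferase luminescence then read after 10 min with detection reagent.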
SMN2 splice enh: increases expression of the SMN2 splice variant; Potency, µM (highest dose often 46.1 µM), for the others: top-dose activity change, positive = activation, usual class: activators; HEK293 SMN2-luciferase splicing reporter, luminescence, 30-36 h; actives 2.8% (n = 210,000); further: % of control where 0% means no effect; nearly all actives have a fitted effect of over 55% in size
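HEK293 cells carry an SMN2 […]–luciferase reporter in which exon 7 inclusion puts luciferase in frame. Cells were plated 10-12 h before compound addition, then incubated 30-36 h at 37C. ONE-Glo luminescence was read; sodium butyrate at 4.5 mM final served as control.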
ELG1 DNA repair: ELG1-dependent DNA repair inhibition; HEK293T ELG1-luciferase reporter, luminescence, 16 h; DNA damage induced by 5-fluorouridine; Potency, µM (highest dose often 46.1 µM), for inactives: at the top dose activity change, negative = inhibition, usual class: inhibitors; actives 2.3% (n = 330,000); further: on the % scale 0 is the no-effect control and ±100 the full control effect; nearly all actives have a fitted effect of over 55% in size
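Overnight (16 hr) co-exposure of 2,000 cells/well to 5-fluorouridine and compound at 37 °C preceded detection. Luciferase was quantified via ONE-Glo luminescence; loss of signal denotes inhibition.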
ELG1 genotoxic: inducers of genotoxicity in HEK293T ELG1-luciferase cells. actives 1.3% (n = 330,000). Potency, µM (titrated, usually from 46 µM), without a hit: top-dose activity change, positive = activation, usual class: activators. HEK293T ELG1-luciferase reporter, luminescence, 16 h; further: % of control where 0% means no effect; nearly all actives have a fitted effect of over 60% in size
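Quantitative HTS format in 1536-well plates. HEK293T ELG1-luciferase reporter cells receive test compound and are incubated 16 hr at 37 °C, 5% CO2; ONE-Glo added, 30 min room temperature, then luminescence read.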
NPC1 promoter act: activates the NPC1 promoter. AID 485313. actives 2.4% (n = 320,000). Potency, µM (series often up to 9.22 µM), inactives show top-dose activation, actives largely listed as activators. Huh7 NPC1 promoter luciferase reporter, 24 h; further: % of control where 0% means no effect; nearly all actives have a fitted effect of over 60% in size
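Luminescence read-out of NPC1 promoter-driven luciferase in stably transfected Huh7 cells; compounds delivered in DMSO and left 24 h at 37C, 5% CO2, qHTS titration format.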
An asterisk follows results filed as active; ? = inconclusive; nt = no result shown. The call rests on the fitted dose curve; in most records, active means well fitted curve in the direction sought with a large enough effect; inconclusive means small, poorly fitted or top-dose-only effect, or another doubt; inactive means no such curve, though single readings can be large; an effect the other way counts as inactive or inconclusive. Potency means the concentration at half of the fitted maximal effect.

SMILES | FLuc counter | Rab9 prom act | SMN2 splice enh | ELG1 DNA repair | ELG1 genotoxic | NPC1 promoter act
COc1ccc(NC(=O)c2ccc(N3CCCC3=O)cc2)cc1Cl | nt | nt | nt | 18% | 7% | nt
COC(=O)c1ccc(NC(=O)Nc2ccc3c(c2)nc(C)n3C)cc1 | ? | ? | nt | 13% | 1% | ?
O=C(O)C(Cc1c[nH]c2ccccc12)N1Cc2ccccc2C1=O (configuration not stated) | ? | 17% | nt | ? | 7% | 14%
Cc1ccc(Sc2c(C=O)c3ccccc3n2C)cc1 | 2% | 3% | -47% | 5.8µM* | -11% | 2%
CC(=O)Nc1cccc(/C(C)=N/NC(=O)c2cccs2)c1 | 19µM* | 2% | ? | ? | ? | 1%
CCOC(=O)c1ccccc1NC(=O)CSc1nc2ncccc2o1 | 0% | nt | nt | nt | nt | nt
CCCCCN(C(=O)COC(=O)c1ccc(C)cc1)c1c(N)n(CCCC)c(=O)[nH]c1=O | 3% | -8% | nt | -9% | 0% | -1%
CCOC(=O)Cn1c(=O)c2c(nc3n2CCN3c2ccc(CC)cc2)n(C)c1=O | 13µM* | nt | nt | nt | nt | nt
O=C(CSc1nc2ccccc2c(=O)[nH]1)Nc1ccc([N+](=O)[O-])cc1 | nt | nt | nt | 18µM* | -12% | nt
Nc1cccc(-c2cc3ccccc3oc2=O)c1 | 19µM* | -1% | 22% | ? | ? | 15%
COc1cccc(/C=C/C(=O)OCC(=O)c2ccc(C)c(C)c2)c1OC | ? | -3% | nt | 7% | 0% | 1%
Nc1ccc(S(=O)(=O)Nc2ccc(Cl)nn2)cc1 | -2% | 1% | -16% | -12% | 1% | 0%
COc1ccccc1CNC(=O)C1CCN(S(=O)(=O)c2cn(C)cn2)CC1 | -5% | nt | nt | nt | nt | nt
COc1ccc(C(=O)Nc2cc(Cl)ccc2OC(=O)c2ccc(OC)cc2)cc1 | ? | ? | 24% | ? | ? | 3.5µM*
CC(C)c1ccc2oc(-c3cc(N)ccc3O)nc2c1 | 0.15µM* | ? | 25% | ? | ? | 0.89µM*
CC(=O)c1cnc2nc(SCc3ccc(C)cc3)nn2c1C | -7% | 4% | nt | 2% | 0% | -3%
O=C(Nc1ccc(F)cc1F)c1cccc(C(=O)Nc2ccc(F)cc2F)n1 | -1% | -8% | nt | 16µM* | 18µM* | -6%
CC(=O)Nc1ccc(S(=O)(=O)Nc2cccc(-c3csc(C)n3)c2)cc1 | -8% | -10% | nt | ? | -5% | -6%
CCc1ccc2nc(N)sc2c1 | 11µM* | 3.5µM* | 20µM* | ? | ? | 2.2µM*
Cc1ccccc1NC(=O)c1ccc(F)c(S(=O)(=O)N2CCN(c3ccccn3)CC2)c1 | 2% | -3% | -44% | 23µM* | -6% | -3%
Cn1c(CCCOc2ccc(Cl)cc2Cl)nnc1SCC(=O)Nc1cccc(F)c1 | 4.8µM* | 11% | -6% | ? | 0% | 0%
CCOc1ccc2oc(C(=O)Nc3ccc4c(c3)OCO4)c(C)c2c1 | 5.4µM* | 2.8µM* | nt | ? | ? | 3.2µM*
O=C(Nc1ccc2c(c1)OCO2)c1ccc(Cl)nc1 | ? | 28% | 28% | ? | ? | 26%
COc1ccccc1-c1nc(-c2ccccc2)nc(N2CCN(C)CC2)c1C#N | 2% | -9% | -20% | 21µM* | -10% | -6%
Cc1nnsc1C(=O)N1CCN(c2cc(C(F)(F)F)ccn2)CC1 | 1% | -2% | nt | 9% | -1% | -4%
CCC(C)(C)NC(=O)CCCSc1nc2ccccc2[nH]1 | ? | 3% | nt | 11% | -2% | 2%
Nc1ccc(Oc2ccc3c(c2)OCO3)cc1 | 0% | 9% | 6% | 14% | -8% | 15%
